{"source": "PubChem BioAssay AID2284333", "about": "(EPA ToxCast)", "target": "rainbow trout Glucocorticoid Receptor (GR), nr3c1 (gene 100136786) (UniProt P49843)", "sequence (P49843 whole entry, looked up)": "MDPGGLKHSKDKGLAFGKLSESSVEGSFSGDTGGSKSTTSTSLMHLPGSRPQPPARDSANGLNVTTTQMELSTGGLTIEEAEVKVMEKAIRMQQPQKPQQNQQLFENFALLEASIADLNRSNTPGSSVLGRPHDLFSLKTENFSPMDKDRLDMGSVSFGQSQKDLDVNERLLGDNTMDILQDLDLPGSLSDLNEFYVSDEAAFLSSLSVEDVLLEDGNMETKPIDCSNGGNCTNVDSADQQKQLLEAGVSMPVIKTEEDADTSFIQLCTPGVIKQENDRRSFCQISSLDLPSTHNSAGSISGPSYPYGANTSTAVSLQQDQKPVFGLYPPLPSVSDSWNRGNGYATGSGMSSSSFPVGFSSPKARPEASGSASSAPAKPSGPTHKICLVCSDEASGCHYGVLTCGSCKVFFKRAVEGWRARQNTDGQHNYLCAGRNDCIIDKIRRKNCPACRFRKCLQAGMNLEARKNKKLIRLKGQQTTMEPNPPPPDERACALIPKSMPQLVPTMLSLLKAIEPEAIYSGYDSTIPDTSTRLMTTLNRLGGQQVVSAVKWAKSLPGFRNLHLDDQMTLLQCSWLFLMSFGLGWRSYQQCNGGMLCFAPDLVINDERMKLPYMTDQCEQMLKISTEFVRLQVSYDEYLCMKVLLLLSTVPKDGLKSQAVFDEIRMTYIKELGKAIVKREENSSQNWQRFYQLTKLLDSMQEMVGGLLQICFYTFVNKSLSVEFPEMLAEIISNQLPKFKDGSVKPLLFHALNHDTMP", "experiment": "ATG_rtGR_EcoTox2: Attagene TRANS-FACTORIAL EcoTox-2 HepG2 Assay for rainbow trout Glucocorticoid Receptor (GR)", "experimental": "ATG_EcoTox2 is a cell-based, multiplexed assay created by modifying the existing Attagene TRANS-FACTORIAL system to include a panel of nuclear receptors from some or all the following species: human (Homo sapiens), african clawed frog (Xenopus laevis), rainbow trout (Oncorhynchus mykiss), japanese medaka (Oryzias latipes), and zebrafish (Danio rerio). The ECOTOX2-FACTORIAL format uses HepG2, a human liver cell line, with measurements taken at 24 hours after chemical dosing in a 24-well plate. ATG_rtGR_EcoTox2 is one of 29 assay components calculated in the ATG_EcoTox2 assay. It is designed to make measurements of mRNA induction, a form of inducible reporter, as detected with fluorescence intensity signals by Reverse transcription polymerase chain reaction (RT-PCR) and Capillary electrophoresis technology.The assay endpoint ATG_rtGR_EcoTox2 was analyzed in the positive analysis fitting direction relative to DMSO as the negative control and baseline of activity. Using a type of inducible reporter, measures of mRNA for gain-of-signal activity can be used to understand the reporter gene at the transcription factor-level as they relate to the gene for glucocorticoid receptor. Furthermore, this assay endpoint can be referred to as a primary readout, because this assay has produced multiple assay endpoints where this one serves a reporter gene function. To generalize the intended target to other relatable targets, this assay endpoint is annotated to the nuclear receptor intended target family, where the subfamily is steroidal.\nHuman liver HepG2 cells are transiently transfected with multiple reporter transcription units (MRTUs) in 6-well plates using FuGene 6 reagent (Roche; 3 ml FuGene/1 mg DNA). The MRTU constructs are regulated by a cis-regulating element (promoter). Each RTU expresses a GAL4-UAS that regulates the transcription of a nearby target reporter gene sequence. A major difference between the CIS and TRANS system is that in CIS activities of endogenous TFs are measured, whereas the TRANS assay evaluates changes in activities of exogenous, chimeric NR-Gal4 proteins. […] At the end of 24 hour incubation, total RNA was isolated using TriZol reagent (Invitrogen). The isolated RNA is then reverse-transcribed using oligo(dT) primer and Mo-MLV reverse transcriptase (Invitrogen) with DNAse I (Ambion) treatment for 30 min. The one-tenth of the produced cDNA was amplified by PCR using Taq DNA polymerase (Invitrogen) and two reporter sequence-specific primers. The PCR products were fluorescently labeled by primer extension with 6-arboxyfluorescein (6-FAM) 5'-labeled reporter sequence-specific primer (2 min at 95 C, 20 s at 68 C and 10 min at 72 C) and these products were digested with 5U of HpaI (New England Biolabs) for 2h at 37 C. The fragments were purified using Qiaquick PCR columns (Qiagen), analyzed on an ABI 3130xL genetic analyzer (Applied Biosystems) with peak positions identified by using a set of X-rhodamine (ROX)-labeled MapMarker1000 molecular weight standards (BioVentures). The raw capillary electrophoresis data was processed using Attagraph software (Attagene).", "note": "Results filed as inconclusive are left out. Active and inactive are the calls of the source. The calls were made as follows: active = hit-call score of the fitted dose curve at least 0.9, where 1 is the maximum; inconclusive = response in the unintended direction; inactive = score below 0.9.", "data": [{"compound": "CC(C)(Oc1ccc(Cl)cc1)C(=O)O", "values": [{"measurement": "outcome", "value": "inactive"}]}, {"compound": "CC(C)OC(=O)C(C)(C)Oc1ccc(C(=O)c2ccc(Cl)cc2)cc1", "values": [{"measurement": "outcome", "value": "inactive"}]}, {"compound": "C=C(c1ccc(C(=O)O)cc1)c1cc2c(cc1C)C(C)(C)CCC2(C)C", "values": [{"measurement": "outcome", "value": "inactive"}]}, {"compound": "C[C@@H]1C[C@H]2[C@@H]3CCC4=CC(=O)C=C[C@]4(C)[C@@]3(F)[C@@H](O)C[C@]2(C)[C@@]1(O)C(=O)COP(=O)(O)O", "values": [{"measurement": "AC50", "value": "0.0206 µM (active)"}]}, {"compound": "Cc1ccc(C)c(OCCCC(C)(C)C(=O)O)c1", "values": [{"measurement": "outcome", "value": "inactive"}]}, {"compound": "CC(c1cc2ccccc2s1)N(O)C(N)=O", "note": "(stereo unspecified)", "values": [{"measurement": "outcome", "value": "inactive"}]}]}
